Test results published in PubChem BioAssay AID434970 (Sanford-Burnham Center for Chemical Genomics, 2010).
The whole screen tested about 11,000 compounds, of which about 310 (2.8%) were called active. The sample holds actives, similar compounds and a random draw of the others, so the mix is not that of the screen. No stated cut-off is given here; in the data, active means activity change below about -85%; inactive means the rest.

System: intestinal alkaline phosphatase [Mus musculus]
Test: activators of mouse IAP, confirmation, biochemical, luminescence, single concentration (AID 434970)
Conditions: purified mouse IAP, CDP-Star luminescence, 30 min, at 10 µM; activation factor: measured here: IAP activation factor, stronger effect = higher value; activity change, negative = activation: stronger effect = lower value

| Compound | activation factor | activity change, negative = activation |
| --- | --- | --- |
| O=S(=O)(Nc1ccccc1)c1ccc(Oc2ncc(C(F)(F)F)cc2Cl)cc1 | 0.903 | 9.65% (inactive) |
| Cc1cc(C(F)F)nn1CC(=O)N1CCSCC1 | 0.984 | 1.65% (inactive) |
| Cc1cc(Cl)cc(C)c1OCC(=O)O | 1.06 | -5.8% (inactive) |
| Cn1c(COc2ccc3ccccc3c2)nnc1SCC(=O)O | 0.952 | 4.85% (inactive) |
| O=C(Nc1cccc(-c2cccc(F)c2)c1)C1CCN(Cc2ccc(CO)o2)CC1 | 1.64 | -64.3% (inactive) |
| O=S(=O)(c1ccc2ccccc2c1)N1CCCOC1 | 1.17 | -16.5% (inactive) |
| COc1cc(OC)c2c(-c3ccccc3)cc(=O)oc2c1C(CCN1CCOCC1)c1ccc(N(C)C)cc1 (stereo unspecified) | 0.992 | 0.8% (inactive) |
| Cc1onc(-c2ccccc2)c1NC(=O)Nc1ccc(OC(F)F)cc1 | 1.48 | -47.9% (inactive) |
| O=C(Oc1cccc(NC(=O)c2ccco2)c1)c1ccc(Br)c(S(=O)(=O)N2CCCCC2)c1 | 0.907 | 9.3% (inactive) |
| S=c1[nH]nc(CSc2nc3ccccc3s2)n1Cc1ccccc1 | 1.1 | -10.1% (inactive) |
| Cc1ccc(/C(N)=N/OC(=O)Oc2ccccc2)cc1 | 0.99 | 1% (inactive) |
| Cc1cc(C)c(NC(=S)NC(NC(=O)c2ccccc2)C(Cl)(Cl)Cl)c(C)c1 (stereo unspecified) | 1.28 | -28.3% (inactive) |
| COc1ccccc1NC(=S)NCCC(c1ccccc1)c1ccccc1 | 1.39 | -38.9% (inactive) |
| Cc1ccc(NC(=O)C2C(c3ccccc3)C2(Cl)Cl)c(C)c1 (stereo unspecified) | 1.59 | -59.4% (inactive) |
| CSc1ccc(-c2nc(CSCC(=O)NCCCN3CCOCC3)c(C)o2)cc1 | 0.847 | 15.3% (inactive) |
| COC(=O)c1ccc(CC(=O)c2c(C)cc(O)cc2O)o1 | 0.877 | 12.3% (inactive) |
| COc1ccc(C2CC(c3ccccc3C(F)(F)F)=NN2c2ccc(S(N)(=O)=O)cc2)cc1 (stereo unspecified) | 2.21 | -121% (active) |
| C#CCOCCOCCOCCNc1nc(N2CCN(C(=O)CCCCCCCCCCNC(=O)[C@H]([C@@H](C)CC)n3cc(CCCCN=C(N)N)nn3)CC2)nc(N2CCN(C(=O)CCCCCCCCCCNC(=O)[C@H](CO)n3cc(CCCSC)nn3)CC2)n1 | 15.4 | -1440% (active) |
| CN(C)CCCNC(=O)C[C@H]1C[C@H](C(=O)N2CCCCC2)[C@@]2(CCc3ccccc3)c3[nH]c4cc(-c5ccco5)ccc4c3CCN2C1=O | 1.28 | -28.4% (inactive) |
| COc1cccc(NC(=S)NCCN2CCOCC2)c1 | 1.08 | -8.4% (inactive) |
| O=C(Nc1cccc(Cl)c1)Nc1cccc(Cl)c1 | 3.21 | -221% (active) |
| CSc1cccc(NC(=O)C2CCN(S(=O)(=O)c3ccc(F)cc3)CC2)c1 | 1.98 | -97.7% (active) |
| O=C(Nc1ccc2c(c1)N(Cc1ccccc1)C(=O)c1ccccc1S2)NC1CC1 | 2.45 | -145% (active) |
| OC[C@@H]1CC[C@@H](Cc2ccc(-c3ccccc3)cc2)O1 | 1.07 | -7.05% (inactive) |

| Compound | activation factor | activity change, negative = activation |
| --- | --- | --- |
| O=C(COc1ccccc1Cl)OCC(=O)N1CCN(S(=O)(=O)c2ccccc2)CC1 | 0.883 | 11.7% (inactive) |
| COc1ccc(C(=O)NNC(=S)NC(=O)c2cc(-c3ccccc3)nc3ccccc23)cc1 | 0.848 | 15.2% (inactive) |
| Cc1ccc(Cn2nc(C)c(NC(=O)C3CC3)c2C)cc1 | 1.06 | -6.3% (inactive) |
| FC(F)(F)c1cccc(NC(=S)NCC2COc3ccccc3O2)c1 (stereo unspecified) | 1.43 | -42.8% (inactive) |
| O=C1CCCCCN1Cc1nnc(SCc2nc3ccccc3s2)n1-c1ccccn1 | 0.923 | 7.7% (inactive) |
| Cc1ccc2[nH]c(=O)c(C(c3nnnn3CC3CCCO3)N3CCCc4ccccc43)cc2c1 (stereo unspecified) | 0.398 | 60.2% (inactive) |
| Oc1c(C=C2N=c3ccccc3=N2)sc(=S)n1-c1ccc(F)cc1 | 0.615 | 38.5% (inactive) |
| O=C(NC1CCCC1)C(c1ccc(F)cc1)N(Cc1ccc(F)cc1)C(=O)c1ccn[nH]1 (stereo unspecified) | 2.05 | -105% (active) |
| COc1ccccc1C(=O)N1CCN=C1SC | 0.943 | 5.75% (inactive) |
| Cc1cc(NC(=O)Nc2ccc(Cl)cc2)n(-c2ccccc2)n1 | 2.07 | -107% (active) |
| S=C(NCCCc1ccccc1)Nc1ccccc1Cl | 1.26 | -26.2% (inactive) |
| Cc1[nH]ccc(=O)c1OCc1c(Cl)cccc1Cl | 0.957 | 4.3% (inactive) |
| CC(=O)Nc1cccc(NC(=O)Nc2ccc(C(C)=O)cc2)c1 | 1.13 | -13.4% (inactive) |
| CCCCSCCCNC(=O)Nc1ccc(C)c(C)c1 | 1.25 | -24.7% (inactive) |
| Cc1ccc(S(=O)(=O)N2CCC(C(=O)Nc3ccc(S(=O)(=O)N4CCCC4)cc3)CC2)cc1C | 2.22 | -122% (active) |
| O=C(Nc1ccc2nc(-c3ccc4nc[nH]c4c3)[nH]c2c1)c1cccs1 | 1.05 | -5.3% (inactive) |
| CC(C)N(C(=O)[C@H]1C[C@H](CC(=O)NCCC2=CCCCC2)C(=O)N2CCc3c([nH]c4ccc(Cl)cc34)[C@]12C)C(C)C | 1.23 | -23.5% (inactive) |
| C[C@@H]1CN([C@@H](C)CO)C(=O)c2cccc(NC(=O)Nc3ccc(F)cc3)c2O[C@@H]1CN(C)Cc1ccc(Oc2ccccc2)cc1 | 2.17 | -117% (active) |
| S=C(NCCC(c1ccccc1)c1ccccc1)Nc1cccc(Cl)c1 | 3.74 | -274% (active) |
| CC[C@]12c3[nH]c4cc(-c5ccco5)ccc4c3CCN1C(=O)[C@@H](CC(=O)NC(C)(C)C)C[C@@H]2C(=O)N1CCN(C(=O)C2CC2)CC1 | 0.984 | 1.6% (inactive) |
| COc1ccc(C)cc1NC(=O)C1C2C=CC(C2)C1C(=O)O (stereo unspecified) | 0.955 | 4.55% (inactive) |
| CCOC(=O)C1C(=O)NC(N2CCCCC2)=NC1C(C)C (stereo unspecified) | 0.936 | 6.4% (inactive) |
| Cc1nn(C)cc1CNC(=O)Nc1ccc(Cl)cc1 | 1.32 | -31.6% (inactive) |
| Cn1c(=O)c2c(nc(NC3CCCCC3)n2CC(=O)C23CC4CC(CC(C4)C2)C3)n(C)c1=O | 5.65 | -465% (active) |
